This note sets out measurements from PubChem BioAssay.

Active and inactive are the calls of the source.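 The calls were made as follows, unless noted: active = calcium signal rise more than 3 SD above the low-dose agonist control mean, in both duplicate plates and the primary screen; inactive = the rest.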

One assay in a line: calcium flux activation in mu-opioid HEK293 cells, confirmation, counter-screen for TRPC4 activator project, cell-based, HEK293 mu-opioid receptor line (AID 449723;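 active = hit in primary screen, with calcium signal over 5 SD above buffer well mean in both duplicates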;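 also: counter screen cells carry the mu-opioid receptor alone and lack TRPC4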). The following applies: Fluo-4 calcium fluorescence, at 10 µM; active compounds read high. For orientation: Calcium assays in cells follow changes in intracellular calcium, usually with a dye or a luminescent sensor.
Consider `CCN1CCCC1CNS(=O)(=O)c1c(C)cc(C)cc1C` (stereo not drawn), for which the result was inactive. Same read-out and setting: the entry for `Cc1ccc(OCC(=O)N(C)CCc2ccccn2)cc1` is “inactive”; for `CC(C)n1cnc2c(N(C)c3ccccc3)nc(N(CCN(C)C)Cc3ccccc3)nc21` it is “inactive”; for `CCC(=O)N1CCc2cc(Br)cc(S(=O)(=O)NCCCN(CC)Cc3ccccc3)c21` it is “inactive”. Still for that read-out and setting: the same measure for `NCCCNC(=O)c1cc2ccccc2[nH]1`: “inactive”; for `CN(C)C(CNC(=O)Nc1cccc(Cl)c1)c1cccnc1` (stereo not drawn): “inactive”.

For `CN(C)C(CNC(=O)CCS(=O)(=O)c1ccccc1)c1ccccc1` (stereo not drawn), the outcome was inactive. In the case of `COc1c2c(cc3c1C(CC(O)Cc1ccccc1)N(C)CC3)OCO2` (stereo not drawn), the outcome was inactive. Still for that read-out and setting: the entry for `CC1CN(C)C(C)c2c1oc1ccc(N)cc21` (stereo not drawn) is “inactive”.

Consider `CN(C)c1ccc(C(CNC(=O)Cc2cccc3ccccc23)N(C)C)cc1` (stereo not drawn), for which the result was inactive.

Consider `Cc1cc(C)cc(NC(=S)N2CCN(c3ncc(C(F)(F)F)cc3Cl)CC2)c1`, for which the outcome was inactive.

With `COC(=O)C1CCN(Cc2cn(-c3ccccc3)nc2-c2ccc3c(c2)OCO3)CC1`, the outcome was inactive. On the same count and under the same terms, the same measure for `Cc1cccc(OCCOCCN2CCNCC2)c1C`: “inactive”. For the compound `O=C1/C(=C\c2cc([N+](=O)[O-])ccc2O)SC(=S)N1Cc1ccc(Cl)cc1`, the activation was 158% (active).

For `CCn1c(N2CCN(S(=O)(=O)CC)CC2)nc2ccccc21`, the outcome was inactive.

With `COc1ccc(CSCCN)cc1Cl`, the result was inactive. As to `O=C1S/C(=C\c2ccc(N3CCOCC3)o2)C(=O)N1Cc1c(F)cccc1Cl`, the outcome was inactive. On the same count and under the same terms, the same measure for `CC(C)(C)[C@H]1C=C(C(=O)NCc2ccccc2)O[C@@H](OCc2ccc(CO)cc2)C1`: “inactive”. With `Nc1c(C(=O)c2ccccc2)sc2nsc(SCCN3CCCC3)c12`, the activation is 84.3% (active).

Regarding `O=C(CC(=O)c1c(F)cccc1Cl)c1ccccc1O`, the activation is 33.3% (active). As for `Cc1ccccc1Cn1c(CN2CCc3ccccc3C2)nc2c1c(=O)n(C)c(=O)n2C`, the result was inactive. On the same count and under the same terms, the entry for `Cc1csc2c(N3CCN(C(=O)Nc4ccc(OC(F)(F)F)cc4)CC3)ncnc12` is “inactive”; for `O=S(=O)(NCCc1csc(-c2ccccc2)n1)c1cccnc1` it is “inactive”.

The next assay can be described thus: calcium flux enhancement in mu-opioid HEK293 cells, confirmation, counter-screen for TRPC4 allosteric potentiator project, cell-based, HEK293 mu-opioid receptor line (AID 449724).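 Also: HEK293 cells carrying mu-opioid receptor only with no TRPC4 channel.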 The settings on record: Fluo-4 calcium flux, at 10 µM, compound added before EC20 DAMGO stimulus; active compounds read high.
For `COc1ccc(C(CCNCc2ccc(N(C)C)cc2)c2ccccc2)cc1` (stereo not drawn), the result was inactive. Same read-out and setting: the same measure for `COc1ccc(C(=O)NNC(=S)NC(=O)c2cccs2)cc1`: “inactive”. With `Cc1cccc(C(=O)NC(=S)NNC(=O)Cc2ccccc2)c1`, the result was inactive. Still for that read-out and setting: the entry for `COc1ccc(CC(=O)NCC(c2ccc(OC)cc2)N(C)C)cc1` (stereo not drawn) is “inactive”.

In the case of `COc1cccc(C(=O)NC2CCCN(C3Cc4ccccc4C3)C2)c1OC` (stereo not drawn), the result was inactive. Still for that read-out and setting: the entry for `NC(=O)C1CCCN(CCc2ccccc2)C1` (stereo not drawn) is “inactive”; for `CNC[C@H](Cc1ccccc1)NC[C@@H](Cc1cccc2ccccc12)NCCc1ccc(C)cc1` it is “inactive”. As to `O=C(CC1C(=O)NCCN1Cc1cccc(Oc2ccccc2)c1)NCCc1ccccn1` (stereo not drawn), the result was inactive. On the same count and under the same terms, the entry for `COc1ccccc1/C=C/CN1CCCC(CCC(=O)NCc2ccccc2F)C1` (stereo not drawn) is “inactive”. As to `C=CCn1c(/N=C/c2ccc(N(C)C)cc2)nc2ccccc21`, the activation was 1320% (active). With `Cc1oc(-c2ccccc2Cl)nc1CS(=O)CC(=O)NCCCN1CC(C)CC(C)C1` (stereo not drawn), the outcome was inactive. The same measure, in the same setting: the same measure for `COc1ccc(CN2CCC(N(CCc3ccccc3)Cc3ccccc3)CC2)c(OC)c1`: “inactive”. Regarding `O=C(NC(=S)NNC(=O)c1ccccc1[N+](=O)[O-])c1ccc(Br)cc1`, the outcome was inactive. On the same count and under the same terms, the same measure for `O=C(NC1CCN(Cc2ccccc2)CC1)C12CC3CC(CC(C3)C1)C2`: “inactive”. With `CCCN1CCN(C(=O)Cn2c(=O)oc3cc(S(=O)(=O)NCc4ccccc4)ccc32)CC1`, the outcome was inactive. The same measure, in the same setting: the same measure for `Cn1c2ccccc2c(=O)c2c(=O)n(C3CCCCC3)c(-c3ccco3)nc21`: “inactive”; for `OCCC1CN(Cc2ccccc2-c2ccco2)CCN1Cc1ccccc1` (stereo not drawn): “inactive”. Still for that read-out and setting: the entry for `CCN1CCCC1CNS(=O)(=O)c1c(C)cc(C)cc1C` (stereo not drawn) is “inactive”. Same read-out and setting: the entry for `Cc1ccc(OCC(=O)N(C)CCc2ccccn2)cc1` is “inactive”; for `CC(C)n1cnc2c(N(C)c3ccccc3)nc(N(CCN(C)C)Cc3ccccc3)nc21` it is “inactive”; for `CCC(=O)N1CCc2cc(Br)cc(S(=O)(=O)NCCCN(CC)Cc3ccccc3)c21` it is “inactive”. For `NCCCNC(=O)c1cc2ccccc2[nH]1`, the result was inactive. For `CN(C)C(CNC(=O)Nc1cccc(Cl)c1)c1cccnc1` (stereo not drawn), the result was inactive. As for `CN(C)C(CNC(=O)CCS(=O)(=O)c1ccccc1)c1ccccc1` (stereo not drawn), the outcome was inactive.

As for `COc1c2c(cc3c1C(CC(O)Cc1ccccc1)N(C)CC3)OCO2` (stereo not drawn), the outcome was inactive. On the same count and under the same terms, the entry for `CC1CN(C)C(C)c2c1oc1ccc(N)cc21` (stereo not drawn) is “inactive”; for `CN(C)c1ccc(C(CNC(=O)Cc2cccc3ccccc23)N(C)C)cc1` (stereo not drawn) it is “inactive”; for `Cc1cc(C)cc(NC(=S)N2CCN(c3ncc(C(F)(F)F)cc3Cl)CC2)c1` it is “inactive”. The same measure, in the same setting: the entry for `COC(=O)C1CCN(Cc2cn(-c3ccccc3)nc2-c2ccc3c(c2)OCO3)CC1` is “inactive”. Regarding `Cc1cccc(OCCOCCN2CCNCC2)c1C`, the result was inactive. As for `O=C1/C(=C\c2cc([N+](=O)[O-])ccc2O)SC(=S)N1Cc1ccc(Cl)cc1`, the activation is 5450% (active). For the compound `CCn1c(N2CCN(S(=O)(=O)CC)CC2)nc2ccccc21`, the outcome was inactive. `COc1ccc(CSCCN)cc1Cl`: the result was inactive.

For `O=C1S/C(=C\c2ccc(N3CCOCC3)o2)C(=O)N1Cc1c(F)cccc1Cl`, the outcome was inactive. As for `CC(C)(C)[C@H]1C=C(C(=O)NCc2ccccc2)O[C@@H](OCc2ccc(CO)cc2)C1`, the outcome was inactive.

With `Nc1c(C(=O)c2ccccc2)sc2nsc(SCCN3CCCC3)c12`, the outcome was inactive. For the compound `O=C(CC(=O)c1c(F)cccc1Cl)c1ccccc1O`, the result was inactive. The same measure, in the same setting: the entry for `Cc1ccccc1Cn1c(CN2CCc3ccccc3C2)nc2c1c(=O)n(C)c(=O)n2C` is “inactive”; for `Cc1csc2c(N3CCN(C(=O)Nc4ccc(OC(F)(F)F)cc4)CC3)ncnc12` it is “inactive”; for `O=S(=O)(NCCc1csc(-c2ccccc2)n1)c1cccnc1` it is “inactive”.
